Among the data in PubChem BioAssay AID588850 (Sanford-Burnham Center for Chemical Genomics, 2011) are inhibition values, retold here.

Molecules are shown by their SMILES. The campaign covered roughly 360,000 compounds. About 3,100 (0.86%) were called active. This excerpt belongs to a sample that is enriched for actives. A number with no mark means an inactive call.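 Rule for the calls: active = at least 50% inhibition at 5 µM, scaled per plate between neutral and stimulator controls; inactive = the rest.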

This assay can be described thus: NF-kB reporter blockers in CF airway cells – cell-based, GFP fluorescence, uHTS, primary screen (AID 588850).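 Note: PAF is a Pseudomonas aeruginosa culture filtrate used as stimulus; plate controls were PAF-stimulated DMSO wells for no effect and unstimulated DMSO wells for full effect.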 As to conditions: KKLEB NF-kB-GFP reporter, PAF-induced, GFP fluorescence overnight; at 5 µM; active compounds read high.
As to `C[C@]12CC[C@H](O)C[C@H]1CC[C@@H]1C2CC[C@]2(C)[C@@H](C3=CC(=O)OC3)[C@@H](O)C[C@]12O` (stereo not given in full), the inhibition is 53.2% (active).
Turning to `CC[N+](CC)(CC)CCCCCCCCCC[N+](CC)(CC)CC`, the inhibition is 9.5%.
The result for `CSCCC(c1nnnn1C(C)(C)C)N1CCC(n2c(=O)[nH]c3ccccc32)CC1` (stereo not given) reads -10.2%.
The result for `CC1=C(C(=O)Nc2ccccc2)SCCO1` reads -0.6%.
In the case of `CN(C)S(=O)(=O)c1cc(C(=O)N2CCC(C(=O)O)(c3ccccc3)CC2)ccc1Cl`, the inhibition was 7.2%.
The same measure for `COC(=O)C1=C(c2ccccc2OCc2ccccc2)C[C@@H]2CC[C@H]1N2C(=O)NCc1ccc(OC)cc1`: -7.5%; for `CN(C)CCCN=Cc1c(O)n(Cc2ccco2)c(=O)[nH]c1=O`: 13.6%.
For `CCOC(=O)C1(Cc2ccc(Cl)cc2)CCN(C(C)CCn2cccn2)CC1` (stereo not given), the inhibition is 29.4%.
The result for `CC(C)Oc1cccc(C(=O)C2CCCN(C3CCOCC3)C2)c1` (stereo not given) reads -10.1%.
The result for `c1cncc(CNC2=NCCC2)c1` reads 13.7%.
The same measure for `CC(=CCOc1ccc2ccc(=O)oc2c1)C1=CC(=O)C(C)(C)O1`: 75.5% (active); for `O=C1NCN(c2ccccc2)C12CCN(C(c1cccs1)c1nnnn1C1CCCCC1)CC2` (stereo not given): -6.5%.
Consider `CC(=O)OC1C2(CC3N4C(=O)C5(CO)SSC4(CC31O)C(=O)N5C)OC(C)C(C)(C)C2=O` (stereo not given), for which the inhibition was 88.5% (active).
The same measure for `CC1=C2C(=O)C3C(CC=C4CC(OC5OC(O)C(O)C(O)C5CO)CCC43C)C2CCC12OC1CC(C)CNC1C2C` (stereo not given): 7.6%; for `COc1cccc(C(c2nnnn2-c2ccc3c(c2)OCCO3)N2CCC3(CC2)C(=O)NCN3c2ccccc2)c1OC` (stereo not given): -0.8%; for `CC=C(C)C(=O)OC1CCN2CC=C(COC(=O)C(O)(C(C)OC)C(C)(C)O)C12` (stereo not given): 1.6%.
As to `C=CCN1C(=O)C2(C(C(=O)OCC)=C(N)Oc3c2c(=O)oc2ccccc32)c2ccccc21` (stereo not given), the inhibition is -5.7%.
The same measure for `CC(CC(C#N)(c1ccccc1)c1ccccc1)N1CCCCC1` (stereo not given): 7.8%; for `CCOP(=S)(OCC)SCOC(=O)NCC(=O)OC`: -6.4%; for `CCOP(=O)(OCC)C(NC(=O)NC)C(N)=O` (stereo not given): -12.3%.
The same measure for `CC(C)(C)c1ccc(OC(=O)N2CCCCC2)cc1`: 16%.
The result for `CC12CCC(O)CC1CCC1C2CCC2(C)C(C(=O)CC(O)C(F)(F)F)CCC12` (stereo not given) reads 9.6%.
In the case of `N=c1ccccn1Cc1ccccc1`, the inhibition was 14.3%.
The same measure for `COC(=O)COc1cc(C)cc2oc(=O)c3c(c12)CCCC3`: 5.1%; for `Cc1nn(-c2ccccc2)c(C)c1NC(=O)COC(=O)Cc1ccccc1`: 5.1%.
The result for `O=C1NC(=O)C(Cc2ccccc2)C(=O)N1` reads -11%; that for `O=c1[nH]c2ccccc2n1C1CCN(C(c2ccccc2)c2nnnn2Cc2ccccc2)CC1` (stereo not given), 85.1% (active).
Regarding `CN(C)CC1CCCCC1=O` (stereo not given), the inhibition was 6%.
The result for `COc1c(O)ccc2c1-c1c3c(cc4c1C(C2)N(C)CC4)OCO3` (stereo not given) reads -18.7%; that for `CN(C)CC1Oc2ccccc2OC1(O)c1ccccc1` (stereo not given), 75.7% (active); that for `CN1CCc2cc3c(cc2[C@H]1[C@@H]1OC(=O)c2c1ccc1c2OCO1)OCO3`, 15.1%.
The same measure for `CC1(C)C(c2ccccc2)=NC(c2cccnc2)=[N+]1[O-]`: 7.5%; for `CN(C)C(=O)Oc1ccc(NC(=O)N2CCOCC2)cc1`: -9.2%.
The same measure for `Cc1cc(C)c2c(c1)NP(=S)(c1ccccc1)N2` (stereo not given): 24.3%; for `CCC1(C)CC(CCNCc2ccc(N(C)C)cc2)(c2ccc(F)cc2)CCO1` (stereo not given): 22.8%; for `CCOC(=O)CC1=C(C(=O)OCC)C2(C(=O)N1)C(C(=O)OC)=C(N)Oc1ccccc12` (stereo not given): -14%.
`Cc1cccc(NC(=O)OC2CN3CCC2CC3)c1` (stereo not given): the inhibition is 9%.
The same measure for `COc1ccc(-n2nnnc2C(c2cccc3ccccc23)N2CCC(n3c(=O)[nH]c4ccccc43)CC2)cc1` (stereo not given): 53.2% (active).
As for `Cc1ccc(-c2nn(CCC#N)cc2C(=O)O)cc1C`, the inhibition was 13.3%.
The same measure for `O=c1[nH]c2ccccc2n1C1CCN(C(c2ccnc3ccccc23)c2nnnn2Cc2ccccc2)CC1` (stereo not given): 39.9%.
The result for `CCOC(=O)c1cccc(C2=C(CNC(=O)c3ccncc3)[C@H]3CC[C@@H](C2)N3Cc2ccccc2)c1` reads 2.6%; that for `O=C(CCC(=O)N1C[C@H]2C[C@@H](C1)c1cccc(=O)n1C2)NCc1ccccc1C(F)(F)F`, -6.7%; that for `COC1C(O)C(C)OC(OC2CCC3(C=O)C(CCC4C3CCC3(C)C(C5=CC(=O)OC5)CCC43O)C2)C1O` (stereo not given), 91.1% (active).
As to `COC(=O)C1=C(c2cccc(OCc3ccccc3)c2)C[C@@H]2CC[C@H]1N2C(=O)NCc1ccc(Br)cc1`, the inhibition is 6.2%.
The result for `CCC(C)(O)C(=O)OC1C(=O)OC2CC3C(C)=CC(=O)C(O)C3(C)C3C4(O)OCC23C1C(C)C4O` (stereo not given) reads 91.3% (active); that for `O=C(CCN1CCCCC1)NCC(=O)Nc1ccc(Br)cc1C(=O)c1ccccc1`, -1.9%.
On to `CCCCCCCCCCCCn1ccc(=N)cc1`, for which the inhibition was 61.8% (active).
The result for `O=C1NC(=O)N(CCc2ccc(F)cc2)C(=O)/C1=C/C=C/c1ccccc1` reads 101% (active).
Turning to `O=c1c2ccccc2[nH]c(=S)n1-c1cccc(Cl)c1`, the inhibition is -27.2%.
For `COC(=O)C1=C(c2ccccc2)C[C@@H]2CC[C@H]1N2C(=O)N1CCCCC1`, the inhibition is -2.3%.
